# RGS12 GoLoco inh-1 – inhibitors of human Gai1-RGS12 GoLoco interaction (red fluorophore); Gai1:RGS12 GoLoco peptide FP, rhodamine, 10 min; P63096; actives 0.44% (n = 230,000); AID 880; Potency, µM (titrated, usually from 61.6 µM), for inactives: at the highest dose activity, negative = inhibition, usual class: inhibitors; active = well fitted inhibition curve with a large enough effect, not every such curve was filed as active; inactive = no such curve, though single readings can be large or run the other way; also: potency is read from the fitted curve at half-maximal effect; % is scaled to controls: 0 for no effect and ±100 for the full control effect; nearly all actives have a fitted effect of over 30% in size
# APE1 inh – inhibitors of human APE1 endonuclease; Potency, µM (highest dose often 65.8 µM), for the others: at the top dose activity change, negative = inhibition, hits mostly inhibitors; actives 0.35% (n = 350,000); recombinant APE1, TAMRA/BHQ-2 abasic DNA cleavage fluorescence; AID 2517;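 also: potency is read from the fitted curve at half-maximal effect; plate controls were vehicle for no effect and reference inhibitor for full effect; nearly all actives have a fitted effect of over 55% in size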
#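 Enzyme (0.75 nM final) and test compound are incubated 15 min at room temperature before adding 50 nM quenched THF abasic-site duplex. Cleavage dequenches TAMRA, followed at 525/598 nm over three reads one minute apart.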
# RECQ1 inh – inhibitors of human RECQ1 DNA helicase | P46063 | RECQ1 DNA unwinding, red fluorescence kinetic read | Potency, µM (series often up to 57.3 µM), for inactives: top-dose activity, negative = inhibition, hits mostly inhibitors | actives 0.54% (n = 240,000) | AID 2549;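 also: potency is read from the fitted curve at half-maximal effect; plate controls were vehicle for no effect and no enzyme for full effect; nearly all actives have a fitted effect of over 30% in size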
#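 50 nM RECQ1T1 preincubated 15 min with compound in Tris pH 8.0 buffer with MgCl2, DTT, Tween-20 and 2.5 ug/ml poly(dI-dC); started with 200 nM TAMRA/BHQ-2 forked duplex and 2 mM ATP. Unwinding read as fluorescence (525/598 nm), two reads 2 h apart.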
# L3MBTL1 inh – inhibitors of human L3MBTL1; Q9Y468; AlphaScreen L3MBTL1–H3K9me1 peptide binding; Potency, µM (highest dose often 57.1 µM), for inactives: at the top dose activity, negative = inhibition, usual class: inhibitors; actives 0.66% (n = 230,000); also: potency is read from the fitted curve at half-maximal effect; % is scaled to controls: 0 for no effect and ±100 for the full control effect; nearly all actives have a fitted effect of over 60% in size
#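 L3MBTL1 (50 nM) pre-complexed 30 min with biotinylated H3(1-15)K9me1 peptide (75 nM), then compounds added for 30 min at room temperature; AlphaScreen streptavidin donor/nickel chelate acceptor beads (10 ug/mL final) read after 30 min dark incubation.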
# KDM4E inh – blocks human JMJD2E demethylase activity; B2RXH2; JMJD2E catalytic domain, FDH-coupled NADH fluorescence (FDH is formaldehyde dehydrogenase); Potency, µM (doses to about 57.1 µM), without a hit: at the highest dose activity change, negative = inhibition, hits mostly inhibitors; actives 1.6% (n = 230,000); active = well fitted inhibition curve with a large enough effect, not every such curve was filed as active; inconclusive = small, poorly fitted or top-dose-only effect, or another doubt; inactive = no such curve, though single readings can be large or run the other way;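 also: potency is read from the fitted curve at half-maximal effect; 0% = wells with enzyme and -100% = buffer wells without enzyme; nearly all actives have a fitted effect of over 50% in size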
# BLM helicase inh – blocks DNA unwinding by human BLM helicase. Potency, µM (highest dose often 56.1 µM), for inactives: at the top dose activity change, negative = inhibition, most hits filed as inhibitors. recombinant BLM DNA unwinding, fluorescence dequenching. AID 2528. P54132. actives 0.2% (n = 350,000);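 also: potency is read from the fitted curve at half-maximal effect; plate controls were vehicle for no effect and no enzyme for full effect; nearly all actives have a fitted effect of over 35% in size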
# RGS12 GoLoco inh-2 – disrupts Gai1 binding to human RGS12 GoLoco peptide; shares compounds with RGS12 GoLoco inh-1; Gai1/rhodamine-RGS12 GoLoco peptide fluorescence polarization; Potency, µM (titrated, usually from 57.1 µM), without a hit: at the top dose activity, negative = inhibition, actives largely listed as inhibitors; actives 50% (n = 110)
# * hit, by the source's call; i = inactive; u = inconclusive; x = no result given; ! = a repeat was not active; [ ] = remark or other dose. Shown is part of a subset that was picked to be rich in hits. Unless noted, calls follow the shape of the dose curve; as a rule, active = well fitted curve in the direction sought with a large enough effect; inconclusive = small, poorly fitted or top-dose-only effect, or another doubt; inactive = no such curve, though single readings can be large; an effect the other way counts as inactive or inconclusive.
SMILES,RGS12 GoLoco inh-1,APE1 inh,RECQ1 inh,L3MBTL1 inh,KDM4E inh,BLM helicase inh,RGS12 GoLoco inh-2
C=C[C@](C)(O)CCC=C(C)C,-1.5%,0.7%,-11.3%,x,-5.9%,0.7%,x
O=C1c2cccc3c(O)ccc(c23)C(=O)N1Cc1ccccc1,11.2µM*,-4.2%,u,x,-0.9%,-5.8%,11.2µM*
Cc1nn(C)c(C)c1N1C(=O)c2cccc3c(N)ccc(c23)C1=O,22.4µM*,-6.0%,u,-2.3%,-6.9%,-0.5%,12.6µM*
COCCCNC(=O)/C=C/c1ccc(Cl)cc1Cl,-3.4%,2.2%,-13.0%,10.3%,3.2%,2.5%,x
COc1cccc(-n2c([S-])c(C(=O)Nc3ccc(S(=O)(=O)N4CCOCC4)cc3)[n+]3cc(C(N)=O)ccc23)c1,24.1%,-3.6%,7.9%,-0.6%,14.1µM*,-9.0%,x
CN(/N=C/c1ccc(N(C)C)cc1)C1=NS(=O)(=O)c2ccccc21,x,23.8µM*,x,x,x,34.9%,x
COC(=O)c1ccc(NC(=O)CSc2ccccn2)cc1,12.6µM*,-9.5%,-4.9%,x,-0.4%,-3.3%,u
O=C(Cn1c(=O)c2ccccc2n2nncc12)Nc1cccc(F)c1,x,x,x,x,x,-4.2%,x
Nc1ncc(S(=O)(=O)NCc2ccccc2)cn1,x,x,x,x,x,-9.2%,x
Cc1nnc(SCc2ccccc2Cl)c2cc3sccc3n12,x,x,x,x,x,-7.5%,x
COc1cc(OC)c(C2CC(=O)N3CN(c4ccc(C)cc4)CSC3=C2C#N)cc1OC (stereo not drawn),8.91µM*,-4.2%,-12.4%,-5.0%,u,-4.4%,u
Cc1cc(C)c2c(=O)n(CC(=O)Nc3ccc(Cl)cc3)sc2n1,25.1µM*,-5.0%,-5.7%,x,28.2µM*,-1.8%,u
Cc1ccc(CNC(=O)c2nn(-c3ccc(Cl)cc3)nc2CO)cc1,x,x,x,x,x,-0.4%,x
CCOC(=O)c1nnn(CC(=O)N2N=C(c3ccc(Cl)cc3)CC2c2ccccc2)c1C(=O)OCC (stereo not drawn),6.0%,u,-7.4%,-0.9%,u,0.8%,x
O=C1OC(c2ccc3c(c2)OCO3)=N/C1=C\c1ccc(C(=O)O)cc1,x,4.23µM*,x,x,x,1.5%,x
CCCCNc1ccc2c3c(cccc13)C(=O)N(CCCC)C2=O,14.1µM*,-7.5%,-9.2%,197.0%,6.4%,-7.4%,14.1µM*
O=C(COCc1cc(-c2cccs2)on1)Nc1ccc(OC(F)(F)F)cc1,x,x,x,x,x,-1.5%,x
Cc1cc(C)c2c(=O)n(CC(=O)Nc3cccc(F)c3)sc2n1,31.6µM*,0.4%,-7.8%,-3.6%,u,-0.2%,31.6µM*
O=C1c2cccc3c([N+](=O)[O-])ccc(c23)C(=O)N1c1ccccn1,28.2µM*,-7.9%,-0.6%,-26.1%,1.5%,-0.9%,-5.3%
O=[N+]([O-])c1ccc(O)c(-c2nn[nH]n2)c1,8.8%,-3.6%,3.2%,x,0.398µM*,2.6%,x
Fc1ccc(-c2nn3c(C4COc5ccccc5O4)nnc3s2)cc1 (stereo not drawn),-1.3%,27.4%,-3.6%,-4.1%,-5.4%,-5.9%,x
CCC(=O)Oc1ccc2c(c1)CC[C@@H]1[C@@H]2CC[C@]2(C)[C@@H](OC(=O)CC)CC[C@@H]12,x,-4.2%,x,x,x,x,x
Cn1nnnc1SCC(=O)N1CCN(c2ccc(Cl)cc2)CC1,-37.4%,10.6%,-15.5%,0.5%,0.2%,-4.3%,14.1µM*
Cc1nnsc1C(=O)N/N=C/c1ccccc1,3.9%,16.9%,11.5%,-9.1%,2.5%,-14.3%,x

# From PubChem BioAssay
